Several values for one entry are separate records, joined by “and”; a condition that tells them apart may be missing. Equal entries are not always repeated. About 2,000 (36%) of roughly 5,500 compounds were called active. Inconclusive results (about 18%) are left out. Cut-off read from the data, not from the text of the source: active = normalized growth mostly below about 0.91 (no sharp cut-off); inconclusive = no clear call, values can overlap the other calls; inactive = mostly above about 0.92. Some of the results follow.
Experiment: chemical genetic growth profiling, strain panel (AID 1159580);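 note: tested at 20 µM; growth read once vehicle control cultures reached saturation at 30 °C; 1 = growth at the plate median or of vehicle wells; lower values mean less growth of the strain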
Details: S. cerevisiae deletion strains, growth OD

Measured: normalized growth

Cc1c(Cl)cccc1Nc1ccccc1C(=O)O
active: locus YAL021C, strain ccr4, active compounds read low 0.863 | locus YAL026C, strain drs2, active compounds read low 0.805 | locus YAL030W, strain snc1, active compounds read low 0.842 | locus YBL061C, strain skt5, active compounds read low 0.81 | locus YBR009C, strain hhf1, active compounds read low 0.82 | locus YBR021W, strain FUR4, active compounds read low 0.74 | locus YBR023C, strain chs3, active compounds read low 0.801 | locus YBR171W, strain sec66, active compounds read low 0.729 | locus YBR229C, strain ROT2, active compounds read low 0.848 | locus YBR231C, strain swc5, active compounds read low 0.825 | locus YBR279W, strain paf1, active compounds read low 0.839 | locus YCL011C, strain gbp2, active compounds read low 0.83 | locus YCL016C, strain dcc1, active compounds read low 0.827 | locus YCL029C, strain bik1, active compounds read low 0.812 | locus YCL061C, strain MRC1, active compounds read low 0.842 | locus YCL069W, strain vba3, active compounds read low 0.815 | locus YCR088W, strain abp1, active compounds read low 0.812 | locus YDL005C, strain med2, active compounds read low 0.865 | locus YDL035C, strain GPR1, active compounds read low 0.848 | locus YDL040C, strain nat1, active compounds read low 0.83 | locus YDL074C, strain BRE1, active compounds read low 0.75 | locus YDL134C, strain PPH21, active compounds read low 0.817 | locus YDL192W, strain arf1, active compounds read low 0.796 | locus YDR001C, strain nth1, active compounds read low 0.804 | locus YDR069C, strain doa4, active compounds read low 0.897 | locus YDR101C, strain arx1, active compounds read low 0.835 | locus YDR137W, strain rgp1, active compounds read low 0.464 | locus YDR150W, strain NUM1, active compounds read low 0.836 | locus YDR159W, strain sac3, active compounds read low 0.615 | locus YDR162C, strain NBP2, active compounds read low 0.709 | locus YDR195W, strain ref2 1.15 [resistant] | locus YDR297W, strain sur2, active compounds read low 0.835 | locus YDR318W, strain mcm21, active compounds read low 0.793 | locus YDR334W, strain swr1, active compounds read low 0.812 | locus YDR335W, strain msn5, active compounds read low 0.836 | locus YDR388W, active compounds read low 0.79 | locus YDR392W, strain spt3, active compounds read low 0.225 | locus YDR502C, strain sam2, active compounds read low 0.802 | locus YEL003W, strain gim4, active compounds read low 0.839 | locus YEL037C, strain rad23, active compounds read low 0.836 | locus YEL061C, strain CIN8 (second series), active compounds read low 0.819 | locus YEL061C, strain CIN8, active compounds read low 0.855 | locus YER015W, strain faa2, active compounds read low 0.848 | locus YER016W, strain bim1, active compounds read low 0.856 | locus YER110C, active compounds read low 0.769 | locus YER111C, strain swi4, active compounds read low 0.831 | locus YER155C, strain BEM2 (second series), active compounds read low 0.595 | locus YER155C, strain BEM2, active compounds read low 0.684 | locus YER167W, strain BCK2, active compounds read low 0.812 | locus YFR010W, strain ubp6, active compounds read low 0.876 | locus YGL086W, strain mad1, active compounds read low 0.815 | locus YGL167C, strain pmr1, active compounds read low 0.757 | locus YGL173C, strain kem1, active compounds read low 0.819 | locus YGL227W, strain vid30, active compounds read low 0.808 | locus YGL240W, strain doc1, active compounds read low 0.791 | locus YGL248W, strain PDE1, active compounds read low 0.841 | locus YGL253W, strain hxk2, active compounds read low 0.706 | locus YGR078C, strain PAC10, active compounds read low 0.814 | locus YGR135W, strain pre9, active compounds read low 0.792 | locus YGR252W, strain gcn5, active compounds read low 0.609 | locus YHR027C, strain rpn1, active compounds read low 0.843 | locus YHR030C, strain SLT2, active compounds read low 0.827 and 0.555 | locus YHR079C, strain IRE1 (second series), active compounds read low 0.793 | locus YHR079C, strain IRE1, active compounds read low 0.633 | locus YHR094C, strain hxt1, active compounds read low 0.796 | locus YHR129C, strain ARP1, active compounds read low 0.837 | locus YHR142W, strain chs7, active compounds read low 0.586 | locus YHR200W, strain rpn10, active compounds read low 0.789 | locus YIL066C, strain RNR3, active compounds read low 0.839 | locus YIR030C, strain dcg1, active compounds read low 0.792 | locus YJL092W, strain hpr5, active compounds read low 0.814 | locus YJL095W, strain BCK1 (second series), active compounds read low 0.828 | locus YJL095W, strain BCK1, active compounds read low 0.594 and 0.648 | locus YJL115W, strain asf1, active compounds read low 0.854 | locus YJL129C, strain trk1, active compounds read low 0.442 | locus YJL134W, strain LCB3, active compounds read low 0.842 | locus YJL154C, strain vps35, active compounds read low 0.845 | locus YJL164C, strain tpk1, active compounds read low 0.803 | locus YJL166W, strain qcr8, active compounds read low 0.756 | locus YJL168C, strain set2, active compounds read low 0.797 | locus YJL187C, strain SWE1 (second series), active compounds read low 0.851 | locus YJL187C, strain SWE1, active compounds read low 0.832 | locus YJR066W, strain TOR1, active compounds read low 0.731
inactive: locus YDL101C, strain DUN1, active compounds read low 0.929 | locus YDL185W, strain tfp1, active compounds read low 0.956 | locus YGL078C, strain dbp3, active compounds read low 0.958 | locus YHR013C, strain ard1, active compounds read low 0.854 | locus YIL073C, strain SPO22, active compounds read low 0.776 | locus YIL125W, strain kgd1, active compounds read low 0.966 | locus YJR043C, strain POL32, active compounds read low 0.867
